The values that follow come from PubChem BioAssay (EPA / NIEHS).

The structures appear in SMILES notation. Calls of active or inactive are those of the source. Rule for the calls: active = hit-call score of the fitted dose curve at least 0.9, where 1 is the maximum; inactive = score below 0.9.

Usually AC50 stands for the concentration giving half of the maximal activity seen.

Test [1] can be described thus: ATG_DR4_LXR_CIS: Attagene CIS-FACTORIAL HepG2 Assay for human Liver X Receptor (LXR), DR4 submotif (AID 2282929). Particulars: HepG2 Attagene DR4 cis-reporter, mRNA transcription; AC50: actives raise or lower the signal unless noted; outcome: actives raise or lower the signal unless noted. Put shortly:
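HepG2 cells transiently transfected with cis-promoter-driven multiplexed reporter units (DR4 element) were dosed for 24 h. Reporter mRNA was quantified by RT-PCR, fluorescent primer extension, HpaI digestion and capillary electrophoresis; bidirectional fitting versus DMSO baseline.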

Test [2] addresses Aryl hydrocarbon receptor (Homo sapiens) (UniProt P35869). The experiment in a line: ATG_Ahr_CIS: Attagene CIS-FACTORIAL HepG2 Assay for human Aryl Hydrocarbon Receptor (Ahr) (AID 2282930). As to conditions: HepG2 AhR cis-factorial reporter transcription; actives raise or lower the signal. Put shortly:
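HepG2 cells transiently transfected with cis-element-driven multiplexed reporter transcription units; endogenous transcription factor activity measured as reporter mRNA 24 h after dosing. RT-PCR, 6-FAM labelling, HpaI digestion, capillary electrophoresis; bidirectional fitting versus DMSO baseline.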

A short description of test [3]: ATG_AP_1_CIS: Attagene CIS-FACTORIAL HepG2 Assay for human Activator Protein 1 (AP-1) (AID 2282931). Particulars: HepG2 Attagene cis-factorial AP-1 reporter mRNA; actives raise or lower the signal. Put shortly: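 HepG2 cells transiently transfected with cis-element-driven multiplex reporter units; 24 h compound exposure. Reporter mRNA quantified by RT-PCR, FAM-labelled fragments resolved by capillary electrophoresis; bidirectional fit versus DMSO baseline.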

Test [4] in a line: ATG_AP_2_CIS: Attagene CIS-FACTORIAL HepG2 Assay for human Activator Protein 2 (AP-2) (AID 2282932). As to conditions: HepG2 AP-2 cis-reporter, Attagene transcription factor profiling; AC50: actives raise or lower the signal unless noted; outcome: actives raise or lower the signal unless noted. Put shortly:
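Cells (HepG2) transfected with promoter-driven reporter constructs, treated 24 h. Total RNA reverse-transcribed, reporter cDNA PCR-amplified, FAM-labelled by primer extension, digested, resolved by capillary electrophoresis. Activity fitted both directions versus DMSO.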

A short description of test [5]: ATG_BRE_CIS: Attagene CIS-FACTORIAL HepG2 Assay for human Bone Morphogenetic Protein (BMP) Response Element (BRE) (AID 2282933). As to conditions: HepG2 BMP response element reporter, Attagene transcription factor profiling; actives raise or lower the signal. Put shortly:
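Fluorescence-labelled reporter cDNA fragments, separated by capillary electrophoresis, gave the signal for this component of a 52-readout multiplex. HepG2 cells were transfected, exposed to chemicals for 24 h, and compared with DMSO using bidirectional fitting.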

For test [6], the target named is Retinoic acid receptor alpha (Homo sapiens) (UniProt P10276). The experiment in a line: ATG_DR5_RAR_CIS: Attagene CIS-FACTORIAL HepG2 Assay for human Retinoic Acid Receptor Alpha (RARE), DR5 submotif (AID 2282934). Particulars: HepG2 Attagene cis-factorial RARE DR5 reporter, mRNA; actives raise or lower the signal. Put shortly:
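HepG2 cells transiently transfected with multiplexed reporter units under cis (DR5 RARE) promoters, so endogenous transcription factor activity is measured. After 24 h compound exposure, reporter mRNA is quantified by RT-PCR with fluorescent labelling and capillary electrophoresis; bidirectional fitting versus DMSO.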

The target of test [7] is Transcription factor E2F1 (Homo sapiens) (UniProt Q01094). The experiment in a line: ATG_E2F_CIS: Attagene CIS-FACTORIAL HepG2 Assay for human E2F Transcription Factor 1 (AID 2282935). Particulars: HepG2 Attagene cis-reporter, E2F reporter RNA transcripts; actives raise or lower the signal. Put shortly:
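First, HepG2 cells were transfected with reporter transcription units. Next, they were dosed for 24 h. Then RNA was isolated, converted to cDNA, PCR-amplified, FAM-labeled, HpaI-digested and analyzed by capillary electrophoresis.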

The nature of test [8]: ATG_E_Box_CIS: Attagene CIS-FACTORIAL HepG2 Assay for human Enhancer Box (E-box) (AID 2282936). As to conditions: HepG2 E-box cis-reporter transcription, actives raise or lower the signal. Put shortly:
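Endogenous transcription factor activity was sensed in human HepG2 liver cells through transfected cis-promoter reporter units. After 24 h of dosing, total RNA was reverse-transcribed and reporter cDNA resolved by capillary electrophoresis.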

Test [9] is described as follows: ATG_M_61_CIS: Attagene CIS-FACTORIAL HepG2 Assay for M61 Transcription Factor (Internal Marker) (AID 2282937). Particulars: HepG2 Attagene CIS-FACTORIAL M61 internal marker reporter; actives raise or lower the signal. Put shortly:
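HepG2 cells transiently transfected with cis-element-driven multiple reporter transcription units, dosed for 24 h. Reporter mRNA measured by RT-PCR, 6-FAM primer-extension labelling, HpaI digestion and capillary electrophoresis; bidirectional fit versus DMSO baseline.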

The nature of test [10]: ATG_EGR_CIS: Attagene CIS-FACTORIAL HepG2 Assay for human Early Growth Response 1 (EGR1) (AID 2282938). As to conditions: HepG2 Attagene CIS-FACTORIAL EGR reporter mRNA; actives raise or lower the signal. A digest of the protocol: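 HepG2 cells transiently transfected with cis-promoter-driven multiplexed reporter transcription units; reporter mRNA measured 24 h after compound dosing by RT-PCR, 6-FAM primer extension, HpaI digestion and capillary electrophoresis. Bidirectional fit versus DMSO baseline.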

The nature of test [11]: ATG_M_19_CIS: Attagene CIS-FACTORIAL HepG2 Assay for M19 Transcription Factor (Internal Marker) (AID 2282939). Particulars: HepG2 Attagene CIS-FACTORIAL M19 internal marker reporter; actives raise or lower the signal. Put shortly:
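HepG2, MRTU transient transfection, 24 h dosing. Total RNA → RT-PCR → 6-FAM primer extension → HpaI digest → CE fluorescence. Bidirectional curve fit, DMSO negative control.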

Test [12] can be described thus: ATG_ERE_CIS: Attagene CIS-FACTORIAL HepG2 Assay for Estrogen Response Element (ERE) (AID 2282940). Particulars: HepG2 ERE cis-reporter, Attagene RNA transcript; actives raise or lower the signal. A digest of the protocol: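 After a 24 h chemical treatment, RNA from reporter-transfected HepG2 cells is reverse-transcribed, PCR-amplified and fluorescently labelled. Fragments separated by capillary electrophoresis give reporter signal; DMSO serves as negative control.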

A short description of test [13]: ATG_Ets_CIS: Attagene CIS-FACTORIAL HepG2 Assay for human Erythroblast Transformation Specific (ETS) (AID 2282941). Particulars: HepG2 ETS cis-reporter transcription; AC50: actives raise or lower the signal unless noted; outcome: actives raise or lower the signal unless noted. A digest of the protocol: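 RT-PCR/capillary electrophoresis fluorescence read-out of reporter mRNA; HepG2 transient multi-reporter transfection; 24 h compound exposure; gain or loss of signal fitted bidirectionally relative to DMSO.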

Test [14] deals with Hepatocyte nuclear factor 3-beta (Homo sapiens) (UniProt Q9Y261). In words: ATG_FoxA2_CIS: Attagene CIS-FACTORIAL HepG2 Assay for human Forkhead box A2 (FOXA2) (AID 2282942). As to conditions: HepG2 cis-reporter transcription factor activity, 24 h; actives raise or lower the signal. Put shortly: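 HepG2 cells transiently transfected with multiple cis-regulated reporter transcription units, dosed for 24 h. Reporter mRNA measured by RT-PCR, 6-FAM labelling, HpaI digestion and capillary electrophoresis; bidirectional fitting against DMSO baseline.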

Test [15] in a line: ATG_FoxO_CIS: Attagene CIS-FACTORIAL HepG2 Assay for human Forkhead box O (FoxO) (AID 2282943). As to conditions: HepG2 Attagene cis-reporter, FoxO element, mRNA; actives raise or lower the signal. A digest of the protocol: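 HepG2 cells transiently transfected with cis-promoter-driven multiple reporter transcription units; 24 h after chemical dosing, reporter mRNA quantified by RT-PCR, fluorescent primer extension, HpaI digestion and capillary electrophoresis. Bidirectional fitting versus DMSO baseline.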

Test [16] is described as follows: ATG_GATA_CIS: Attagene CIS-FACTORIAL HepG2 Assay for human GATA Binding Protein (AID 2282944). As to conditions: HepG2 GATA cis-element reporter, Attagene multiplex mRNA; actives raise or lower the signal. A digest of the protocol:
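Cells: HepG2, transiently transfected with cis-regulated reporter transcription units. Exposure: 24 h. Detection: RT-PCR plus capillary electrophoresis of FAM-labeled fragments. Analysis: bidirectional, DMSO as baseline.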

Test [17] can be described thus: ATG_GLI_CIS: Attagene CIS-FACTORIAL HepG2 Assay for human Zinc Finger Protein GLI1 (AID 2282945). As to conditions: HepG2, Attagene cis-factorial reporter mRNA, GLI element; actives raise or lower the signal. A digest of the protocol: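 HepG2 cells transiently transfected with cis-promoter multiplexed reporter units report endogenous transcription factor activity. After 24 h chemical exposure, reporter mRNA was quantified by RT-PCR, 6-FAM labelling, HpaI digestion and capillary electrophoresis, with bidirectional fitting against DMSO.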

The target in test [18] is Bile acid receptor (Homo sapiens) (UniProt Q96RI1). The experiment in a line: ATG_IR1_CIS: Attagene CIS-FACTORIAL HepG2 Assay for human Nuclear Receptor Subfamily 1 Group H Member 4 (NR1H4), IR1 submotif (AID 2282946). Particulars: IR1 reporter transcription, actives raise or lower the signal. Put shortly: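 Readout: reporter transcript levels by RT-PCR with fluorescent capillary electrophoresis, from HepG2 cells transiently transfected with multiplexed cis-regulated reporters and dosed 24 h. Gain- or loss-of-signal fitted versus DMSO negative control.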

A short description of test [19]: ATG_ISRE_CIS: Attagene CIS-FACTORIAL HepG2 Assay for human Interferon Regulatory Factor 1 (IRF1) binding to an Interferon-Stimulated Response Element (ISRE) (AID 2282948). As to conditions: HepG2 ISRE cis-reporter (Attagene), mRNA transcription readout; actives raise or lower the signal. A digest of the protocol:
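Read-out: fluorescent RT-PCR products resolved by capillary electrophoresis, reporting endogenous transcription factor activity via ISRE-driven reporter mRNA in transfected HepG2 cells dosed for 24 h; gain or loss fitted relative to DMSO.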

The nature of test [20]: ATG_GRE_CIS: Attagene CIS-FACTORIAL HepG2 Assay for human Glucocorticoid Response Elements (GRE) (AID 2282947). As to conditions: HepG2 GRE cis-reporter, Attagene multiplex mRNA; AC50: actives raise or lower the signal unless noted; outcome: actives raise or lower the signal unless noted. Put shortly:
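Cells (HepG2) bearing transfected cis-promoter reporter transcription units were treated with chemical for 24 hours. Reporter mRNA was measured via RT-PCR with capillary electrophoresis, and activity was fitted in both directions relative to DMSO.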

Sequence of Hepatocyte nuclear factor 3-beta (Homo sapiens) (Q9Y261 whole entry, looked up): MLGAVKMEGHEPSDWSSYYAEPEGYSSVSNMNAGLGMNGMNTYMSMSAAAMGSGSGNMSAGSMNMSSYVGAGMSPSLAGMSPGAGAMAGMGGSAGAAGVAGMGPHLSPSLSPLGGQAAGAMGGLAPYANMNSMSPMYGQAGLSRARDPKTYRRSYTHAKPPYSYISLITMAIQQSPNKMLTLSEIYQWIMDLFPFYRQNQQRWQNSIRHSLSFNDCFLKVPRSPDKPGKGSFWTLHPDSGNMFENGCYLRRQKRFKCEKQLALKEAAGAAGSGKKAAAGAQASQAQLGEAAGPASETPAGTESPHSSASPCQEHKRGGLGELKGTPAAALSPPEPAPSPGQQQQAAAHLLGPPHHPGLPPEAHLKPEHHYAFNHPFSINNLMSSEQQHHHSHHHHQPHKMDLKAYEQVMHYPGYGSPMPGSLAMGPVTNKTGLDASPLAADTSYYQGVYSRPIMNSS
Sequence of Aryl hydrocarbon receptor (Homo sapiens) (P35869 whole entry, looked up): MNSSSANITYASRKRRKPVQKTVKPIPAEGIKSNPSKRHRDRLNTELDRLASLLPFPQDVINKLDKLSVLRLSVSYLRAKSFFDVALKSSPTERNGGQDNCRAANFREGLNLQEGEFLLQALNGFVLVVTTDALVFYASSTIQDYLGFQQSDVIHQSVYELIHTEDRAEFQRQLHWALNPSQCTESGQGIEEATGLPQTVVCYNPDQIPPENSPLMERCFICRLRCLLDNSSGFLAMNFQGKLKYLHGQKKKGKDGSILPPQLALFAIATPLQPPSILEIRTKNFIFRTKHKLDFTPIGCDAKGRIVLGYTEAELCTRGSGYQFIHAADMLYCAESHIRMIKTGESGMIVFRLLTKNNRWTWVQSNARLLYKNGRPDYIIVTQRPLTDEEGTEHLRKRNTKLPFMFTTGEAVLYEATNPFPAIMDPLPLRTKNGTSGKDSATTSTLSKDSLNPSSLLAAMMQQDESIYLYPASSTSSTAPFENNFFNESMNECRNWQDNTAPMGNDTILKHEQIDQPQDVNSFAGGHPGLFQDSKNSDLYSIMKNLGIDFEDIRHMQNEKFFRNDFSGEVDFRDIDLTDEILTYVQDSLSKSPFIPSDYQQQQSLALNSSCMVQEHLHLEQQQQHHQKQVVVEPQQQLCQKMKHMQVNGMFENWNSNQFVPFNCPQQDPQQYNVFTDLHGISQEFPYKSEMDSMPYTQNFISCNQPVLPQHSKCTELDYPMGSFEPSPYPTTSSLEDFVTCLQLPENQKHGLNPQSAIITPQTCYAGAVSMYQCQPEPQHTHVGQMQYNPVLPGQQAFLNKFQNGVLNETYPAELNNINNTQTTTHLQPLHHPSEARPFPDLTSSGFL
Sequence of Retinoic acid receptor alpha (Homo sapiens) (P10276 whole entry, looked up): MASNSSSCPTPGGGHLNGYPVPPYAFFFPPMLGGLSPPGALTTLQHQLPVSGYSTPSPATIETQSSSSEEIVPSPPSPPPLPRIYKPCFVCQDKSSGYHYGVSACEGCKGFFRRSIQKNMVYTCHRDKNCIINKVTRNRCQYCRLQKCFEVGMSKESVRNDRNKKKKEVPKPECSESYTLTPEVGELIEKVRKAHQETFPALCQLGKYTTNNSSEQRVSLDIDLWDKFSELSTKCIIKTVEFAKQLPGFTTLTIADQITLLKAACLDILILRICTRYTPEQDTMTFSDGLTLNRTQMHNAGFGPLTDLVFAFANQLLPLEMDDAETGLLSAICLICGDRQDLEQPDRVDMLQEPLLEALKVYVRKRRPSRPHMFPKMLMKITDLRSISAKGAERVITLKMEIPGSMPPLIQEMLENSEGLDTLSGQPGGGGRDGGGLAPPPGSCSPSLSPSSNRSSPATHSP
Sequence of Transcription factor E2F1 (Homo sapiens) (Q01094 whole entry, looked up): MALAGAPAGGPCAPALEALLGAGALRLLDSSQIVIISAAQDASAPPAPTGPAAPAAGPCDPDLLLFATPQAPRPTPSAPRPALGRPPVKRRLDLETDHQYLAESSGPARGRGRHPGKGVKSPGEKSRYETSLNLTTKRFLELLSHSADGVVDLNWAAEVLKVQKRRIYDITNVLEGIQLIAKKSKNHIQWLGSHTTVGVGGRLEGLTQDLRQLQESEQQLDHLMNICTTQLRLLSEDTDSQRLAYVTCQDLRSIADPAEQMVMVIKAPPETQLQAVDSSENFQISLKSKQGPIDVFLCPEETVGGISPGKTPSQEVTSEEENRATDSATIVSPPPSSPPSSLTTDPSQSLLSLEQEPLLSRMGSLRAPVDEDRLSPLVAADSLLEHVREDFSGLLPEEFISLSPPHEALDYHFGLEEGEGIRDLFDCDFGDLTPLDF
Sequence of Bile acid receptor (Homo sapiens) (Q96RI1 whole entry, looked up): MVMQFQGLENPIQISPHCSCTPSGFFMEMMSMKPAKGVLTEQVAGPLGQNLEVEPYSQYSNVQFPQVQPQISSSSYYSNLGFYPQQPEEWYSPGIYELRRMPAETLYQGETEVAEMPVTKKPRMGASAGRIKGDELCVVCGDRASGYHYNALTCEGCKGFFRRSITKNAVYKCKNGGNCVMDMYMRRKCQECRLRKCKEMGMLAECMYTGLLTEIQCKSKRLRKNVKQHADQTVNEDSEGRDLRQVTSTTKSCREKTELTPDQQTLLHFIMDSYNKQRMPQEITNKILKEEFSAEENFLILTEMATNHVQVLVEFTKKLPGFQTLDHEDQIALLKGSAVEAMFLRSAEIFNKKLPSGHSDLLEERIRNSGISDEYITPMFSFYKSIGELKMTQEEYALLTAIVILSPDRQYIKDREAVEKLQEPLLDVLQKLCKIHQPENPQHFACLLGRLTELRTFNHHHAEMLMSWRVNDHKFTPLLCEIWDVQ

In the case of `OCC(F)(F)C(F)(F)C(F)(F)C(F)(F)C(F)(F)C(F)(F)C(F)(F)C(F)(F)C(F)(F)C(F)(F)C(F)(F)F`, the result in test [1], in test [2], in [3], in test [4], in test [5] and in [6] was inactive. Also, the compound was called inactive in test [7], in [8], in test [9], in test [10], in test [11] and in test [13]. The call in [14], in test [15], in [16], in test [17], in [18] and in [19] was inactive. Also, in test [12], the AC50 was 72.3 µM (active).

With `O=C(O)c1cccc(C(=O)O)n1`, the compound was called inactive in test [1], in test [2], in test [3], in test [4], in test [5] and in [6]. Besides, the outcome in test [7], in test [8], in test [9], in test [10], in [11] and in test [12] was inactive. Moreover, the result in test [13], in [14], in test [15], in [16], in test [17] and in test [18] was inactive. The outcome in test [20] and in [19] was inactive.

For `Cc1ccc2ccc3ccc(C)cc3c2c1`, the result in test [1], in test [3], in test [4], in test [5], in [6] and in [7] was inactive. Also, the result in test [8], in test [9], in [10], in [11], in test [12] and in test [13] was inactive. For the same compound, the compound was classed as inactive in test [14], in [15], in test [16], in test [17], in [20] and in test [19]. In addition, in [2], the AC50 is 50.6 µM (active).
